# Test results: the supplement of paper PMC10849652
# The full data set covers some 8,800 targets. This sample favours those with a hit. About 0.5% of all pairs of compound and target were hits. Unmarked numbers belong to inactive results.
# Key:
# Test in all cases: log2 fold change, soluble protein after heating vs DMSO (PISA); higher = thermal stabilisation; K562 lysate, 10 uM; active = over 0.2 and 3.5 SD of the protein, either way, in both replicates (recomputed)
# erlotinib = compound: C#Cc1cccc(Nc2ncnc3cc(OCCOC)c(OCCOC)cc23)c1 [erlotinib]
# Outline: (§1)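 Thermal stability, expressed as log-two fold change relative to solvent controls, is given from duplicates. Crude K562 extract in PBS pH 7.4 with 1 mM MgCl2, at 1 mg/mL protein, was treated with 10 μM compound for 30 min and heated in aliquots for 3 min across 48°C-58°C. After pooling, adjustment to 0.5% NP-40 at 4°C and centrifugation at 21,000xg for 90 min, supernatant protein was measured by TMTpro 16plex LC-MS/MS with channel sums equalised.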
# [1] = compound: C1=CC(=CC=C1C2=NC3=C(N2)C=C(C=C3)C(=O)N)OC4=CC=C(C=C4)Cl
# Outline: as §1
# [2] = compound: C1=CC=C(C=C1)C2=NC(=C(N2)C3=CC=NC=C3)C4=CC(=C(C=C4)Cl)O
# Outline: as §1
# IRAK-1-4 Inhibitor I = compound: C1COCCN1CCN2C3=CC=CC=C3N=C2NC(=O)C4=CC(=CC=C4)[N+](=O)[O-] [IRAK-1-4 Inhibitor I]
# Outline: as §1
# [3] = compound: CC(=O)c1cnc2ccc(-c3cc(Cl)c(O)c(Cl)c3)nc2c1N[C@H]1CC[C@H](CN(C)C)CC1
# Outline: as §1
# ralimetinib = compound: CC(C)(C)Cn1c(N)nc2ccc(-c3[nH]c(C(C)(C)C)nc3-c3ccc(F)cc3)nc21 [ralimetinib]
# Outline: as §1
# [4] = compound: CC(C)(O)CC(=O)NCCn1ccc2ncnc(Nc3ccc(Oc4cccc(C(F)(F)F)c4)c(Cl)c3)c21
# Outline: as §1
# [5] = compound: CC(C)C1=C2N=C(C=C(N2N=C1)NCC3=CC=CC=C3)NCCCCCCN
# Outline: as §1
# [6] = compound: CC1=C(C(CC(=O)N1)C2=CC=C(C=C2)C(F)(F)F)C(=O)NC3=C(C=C4C(=C3)C=NN4)F
# Outline: as §1
# [7] = compound: CC1=C(C2=C(C=C1)C(=O)C3=CC=CC=C3N2CCCN)C
# Outline: as §1
# [8] = compound: CC1=C(C=C(C=C1)NC(=O)C2=CC(=CC=C2)C(C)(C)C#N)NC3=CC4=C(C=C3)N=CN(C4=O)C
# Outline: as §1
# [9] = compound: CC1=C(C=C(C=C1)NC(=O)C2=CC(=CC=C2)N(C)C)NC(=O)C3=CC=C(C=C3)O
# Outline: as §1
# [10] = compound: CC1=CC=C(C=C1)SC2=C3C=C(SC3=CN=C2)C(=O)N
# Outline: as §1
# [11] = compound: C/C(=N\NC(=O)C1=CC(=CC=C1)S(=O)(=O)N2CCOCC2)/C3=C(C=CC(=C3)Cl)O
# Outline: as §1
# [12] = compound: C1=CC2=C(C=CC(=C2)/C=C\3/C(=O)NC(=NCC4=CC=CS4)S3)N=C1
# Outline: as §1
# [13] = compound: C1=CC=C2C(=C1)C3=NNC4=CC=CC(=C43)C2=O
# Outline: as §1
# [14] = compound: C1CCN(C1)C(=O)NC2=CC=CC(=C2)NC3=NC=C(C(=N3)NCCC4=CN=CN4)Br
# Outline: as §1
# [15] = compound: C1CN(CCC1(CC2=CC=C(C=C2)Cl)N)C3=NC=NC4=C3C=CN4
# Outline: as §1
# [16] = compound: C1=CC2=NC=CN=C2C=C1/C=C/3\C(=O)NC(=O)S3
# Outline: as §1
# ibrutinib = compound: C=CC(=O)N1CCC[C@@H](n2nc(-c3ccc(Oc4ccccc4)cc3)c3c(N)ncnc32)C1 [ibrutinib]
# Outline: as §1
# UniProt Q96E14, sequence (Q96E14 whole entry, looked up): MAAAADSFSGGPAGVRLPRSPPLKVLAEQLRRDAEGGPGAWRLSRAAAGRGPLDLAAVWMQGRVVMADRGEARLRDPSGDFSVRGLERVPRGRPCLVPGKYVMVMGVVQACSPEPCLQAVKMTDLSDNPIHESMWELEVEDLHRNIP
# UniProt Q9Y6D0, sequence (Q9Y6D0 whole entry, looked up): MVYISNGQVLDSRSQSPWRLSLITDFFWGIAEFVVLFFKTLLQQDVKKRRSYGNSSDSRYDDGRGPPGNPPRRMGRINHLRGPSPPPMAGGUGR
# UniProt Q9BXT8, sequence (Q9BXT8 whole entry, looked up): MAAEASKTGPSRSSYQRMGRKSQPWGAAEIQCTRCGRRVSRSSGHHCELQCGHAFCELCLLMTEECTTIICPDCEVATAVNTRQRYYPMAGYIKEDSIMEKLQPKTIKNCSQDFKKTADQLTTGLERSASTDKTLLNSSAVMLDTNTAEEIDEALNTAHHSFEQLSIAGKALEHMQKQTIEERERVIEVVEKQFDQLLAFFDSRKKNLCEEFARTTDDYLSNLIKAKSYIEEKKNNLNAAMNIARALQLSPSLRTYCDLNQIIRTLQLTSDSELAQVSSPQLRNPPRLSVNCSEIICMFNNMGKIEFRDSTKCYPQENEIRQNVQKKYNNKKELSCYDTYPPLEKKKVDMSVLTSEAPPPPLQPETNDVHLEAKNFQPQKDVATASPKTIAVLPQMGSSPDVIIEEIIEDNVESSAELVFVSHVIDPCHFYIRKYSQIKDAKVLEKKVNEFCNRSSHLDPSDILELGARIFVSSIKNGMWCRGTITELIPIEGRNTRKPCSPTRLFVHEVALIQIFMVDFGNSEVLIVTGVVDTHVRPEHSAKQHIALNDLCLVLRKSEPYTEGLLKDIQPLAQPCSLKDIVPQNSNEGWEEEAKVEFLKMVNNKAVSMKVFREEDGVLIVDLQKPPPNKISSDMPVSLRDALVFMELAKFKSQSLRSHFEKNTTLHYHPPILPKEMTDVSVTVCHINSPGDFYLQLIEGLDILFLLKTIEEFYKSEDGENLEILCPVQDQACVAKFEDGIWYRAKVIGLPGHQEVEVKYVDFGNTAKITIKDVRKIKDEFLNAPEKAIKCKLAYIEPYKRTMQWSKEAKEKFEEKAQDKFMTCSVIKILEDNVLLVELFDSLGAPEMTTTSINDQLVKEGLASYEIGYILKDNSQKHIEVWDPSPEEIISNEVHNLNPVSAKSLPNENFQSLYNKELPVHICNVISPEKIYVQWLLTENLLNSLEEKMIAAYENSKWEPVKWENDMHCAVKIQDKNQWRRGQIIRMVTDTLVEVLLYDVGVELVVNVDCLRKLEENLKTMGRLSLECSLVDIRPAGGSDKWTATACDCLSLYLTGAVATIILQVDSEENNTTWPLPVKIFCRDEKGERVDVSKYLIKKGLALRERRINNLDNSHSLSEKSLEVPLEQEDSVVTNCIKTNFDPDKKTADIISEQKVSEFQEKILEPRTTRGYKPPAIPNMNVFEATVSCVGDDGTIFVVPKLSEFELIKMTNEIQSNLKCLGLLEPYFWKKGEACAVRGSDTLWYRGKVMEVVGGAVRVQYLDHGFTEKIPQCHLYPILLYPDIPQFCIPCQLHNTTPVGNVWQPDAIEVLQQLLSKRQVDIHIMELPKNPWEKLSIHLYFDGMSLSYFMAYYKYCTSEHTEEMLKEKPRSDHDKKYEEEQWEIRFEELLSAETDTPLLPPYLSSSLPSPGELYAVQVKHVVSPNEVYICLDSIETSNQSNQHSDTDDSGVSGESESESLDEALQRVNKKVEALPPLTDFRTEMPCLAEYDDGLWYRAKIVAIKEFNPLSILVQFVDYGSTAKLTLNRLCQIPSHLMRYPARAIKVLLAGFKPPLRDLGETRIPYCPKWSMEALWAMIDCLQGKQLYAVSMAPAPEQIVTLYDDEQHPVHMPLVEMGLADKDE
# UniProt Q96K19, sequence (Q96K19 whole entry, looked up): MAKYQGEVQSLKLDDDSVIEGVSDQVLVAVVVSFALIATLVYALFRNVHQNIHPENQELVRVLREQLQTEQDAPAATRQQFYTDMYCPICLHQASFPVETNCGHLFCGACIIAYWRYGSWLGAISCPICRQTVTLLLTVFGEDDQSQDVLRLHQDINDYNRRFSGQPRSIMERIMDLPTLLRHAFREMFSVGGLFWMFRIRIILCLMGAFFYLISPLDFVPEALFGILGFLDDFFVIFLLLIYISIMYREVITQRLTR
# UniProt Q92698, sequence (Q92698 whole entry, looked up): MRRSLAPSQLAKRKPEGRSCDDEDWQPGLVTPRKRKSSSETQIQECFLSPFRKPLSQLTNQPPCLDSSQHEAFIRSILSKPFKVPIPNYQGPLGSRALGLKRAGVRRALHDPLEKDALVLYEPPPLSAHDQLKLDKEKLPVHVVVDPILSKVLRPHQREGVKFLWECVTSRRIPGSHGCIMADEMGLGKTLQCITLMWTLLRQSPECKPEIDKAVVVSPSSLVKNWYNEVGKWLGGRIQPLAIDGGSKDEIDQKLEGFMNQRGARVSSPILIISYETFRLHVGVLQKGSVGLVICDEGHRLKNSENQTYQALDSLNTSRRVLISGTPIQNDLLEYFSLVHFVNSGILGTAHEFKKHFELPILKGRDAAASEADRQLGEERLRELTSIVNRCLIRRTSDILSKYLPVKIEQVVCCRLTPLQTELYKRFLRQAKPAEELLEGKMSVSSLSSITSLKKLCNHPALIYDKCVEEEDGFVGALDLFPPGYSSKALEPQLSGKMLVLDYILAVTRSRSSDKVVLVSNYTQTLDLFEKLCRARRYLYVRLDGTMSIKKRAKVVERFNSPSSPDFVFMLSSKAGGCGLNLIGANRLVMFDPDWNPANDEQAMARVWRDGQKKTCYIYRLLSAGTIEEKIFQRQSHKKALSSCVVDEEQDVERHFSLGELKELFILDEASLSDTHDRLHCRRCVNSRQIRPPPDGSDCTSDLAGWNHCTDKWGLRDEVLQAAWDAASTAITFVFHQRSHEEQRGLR
# UniProt Q8WXA3, sequence (Q8WXA3 whole entry, looked up): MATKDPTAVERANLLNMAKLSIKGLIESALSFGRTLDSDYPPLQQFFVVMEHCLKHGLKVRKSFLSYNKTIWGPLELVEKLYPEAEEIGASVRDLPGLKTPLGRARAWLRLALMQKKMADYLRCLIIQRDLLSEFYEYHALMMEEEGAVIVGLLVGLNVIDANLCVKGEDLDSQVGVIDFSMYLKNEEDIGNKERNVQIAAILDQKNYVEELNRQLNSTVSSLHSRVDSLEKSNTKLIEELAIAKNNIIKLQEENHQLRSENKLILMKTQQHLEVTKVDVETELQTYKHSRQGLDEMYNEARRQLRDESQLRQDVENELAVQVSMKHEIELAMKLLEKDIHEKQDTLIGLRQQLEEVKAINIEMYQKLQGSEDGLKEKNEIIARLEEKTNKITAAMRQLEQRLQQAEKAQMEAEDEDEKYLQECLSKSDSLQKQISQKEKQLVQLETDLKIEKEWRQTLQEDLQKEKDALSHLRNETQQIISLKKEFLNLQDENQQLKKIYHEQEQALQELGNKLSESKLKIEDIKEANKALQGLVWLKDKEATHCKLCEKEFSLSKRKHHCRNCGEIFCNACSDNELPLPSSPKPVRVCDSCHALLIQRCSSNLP
# UniProt O75446, sequence (O75446 whole entry, looked up): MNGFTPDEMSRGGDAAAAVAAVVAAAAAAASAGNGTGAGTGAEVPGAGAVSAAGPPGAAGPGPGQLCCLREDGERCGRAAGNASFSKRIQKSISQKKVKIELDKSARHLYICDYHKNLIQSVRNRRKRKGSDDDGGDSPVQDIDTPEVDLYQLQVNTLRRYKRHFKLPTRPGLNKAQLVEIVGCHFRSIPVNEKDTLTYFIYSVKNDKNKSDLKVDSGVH
# UniProt O75582, sequence (O75582 whole entry, looked up): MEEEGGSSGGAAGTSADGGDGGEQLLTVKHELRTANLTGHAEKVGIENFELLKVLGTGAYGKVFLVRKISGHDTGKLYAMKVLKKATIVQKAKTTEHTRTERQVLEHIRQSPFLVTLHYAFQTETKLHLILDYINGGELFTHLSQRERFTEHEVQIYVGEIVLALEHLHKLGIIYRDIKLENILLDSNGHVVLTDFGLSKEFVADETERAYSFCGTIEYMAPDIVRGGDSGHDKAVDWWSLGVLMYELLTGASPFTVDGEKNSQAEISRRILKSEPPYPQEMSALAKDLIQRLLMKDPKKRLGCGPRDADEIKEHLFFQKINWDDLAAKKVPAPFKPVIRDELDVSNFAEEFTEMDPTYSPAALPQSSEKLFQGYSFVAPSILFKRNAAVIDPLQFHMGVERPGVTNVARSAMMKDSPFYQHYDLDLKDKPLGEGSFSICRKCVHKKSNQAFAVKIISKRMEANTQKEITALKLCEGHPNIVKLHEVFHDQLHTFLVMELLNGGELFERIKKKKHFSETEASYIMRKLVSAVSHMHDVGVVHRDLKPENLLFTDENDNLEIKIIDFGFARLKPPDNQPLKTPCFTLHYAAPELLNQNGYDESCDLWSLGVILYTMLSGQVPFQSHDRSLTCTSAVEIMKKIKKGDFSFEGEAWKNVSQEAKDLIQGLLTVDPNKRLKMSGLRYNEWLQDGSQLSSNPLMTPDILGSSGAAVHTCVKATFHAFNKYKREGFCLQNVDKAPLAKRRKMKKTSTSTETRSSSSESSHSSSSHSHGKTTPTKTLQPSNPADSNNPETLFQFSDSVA
# UniProt Q96LT9, sequence (Q96LT9 whole entry, looked up): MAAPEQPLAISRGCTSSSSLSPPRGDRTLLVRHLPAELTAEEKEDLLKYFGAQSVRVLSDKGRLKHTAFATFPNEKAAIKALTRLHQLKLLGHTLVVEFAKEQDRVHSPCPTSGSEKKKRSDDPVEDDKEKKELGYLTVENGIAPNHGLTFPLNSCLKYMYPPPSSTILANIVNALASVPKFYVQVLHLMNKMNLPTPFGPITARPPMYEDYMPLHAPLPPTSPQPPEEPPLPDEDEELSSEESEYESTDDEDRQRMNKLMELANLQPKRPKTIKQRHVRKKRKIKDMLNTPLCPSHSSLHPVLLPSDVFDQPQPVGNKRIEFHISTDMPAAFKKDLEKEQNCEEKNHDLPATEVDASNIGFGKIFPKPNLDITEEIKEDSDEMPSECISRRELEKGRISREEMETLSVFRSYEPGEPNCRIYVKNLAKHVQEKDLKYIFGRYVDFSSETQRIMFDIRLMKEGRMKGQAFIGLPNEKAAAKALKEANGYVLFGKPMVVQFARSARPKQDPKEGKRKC
Target,log2 fold change (erlotinib),log2 fold change [1],log2 fold change [2],log2 fold change (IRAK-1-4 Inhibitor I),log2 fold change [3],log2 fold change (ralimetinib),log2 fold change [4],log2 fold change [5],log2 fold change [6],log2 fold change [7],log2 fold change [8],log2 fold change [9],log2 fold change [10],log2 fold change [11],log2 fold change [12],log2 fold change [13],log2 fold change [14],log2 fold change [15],log2 fold change [16],log2 fold change (ibrutinib)
RXRA (UniProt P19793),0.102,0.008,-0.025,0.113,-0.028,-0.033,0.087,0.066,0.059,0.063,-0.02,-0.036,0,–,–,–,–,–,–,–
"RNASEH2B, A0A1B0GUE7",–,–,–,–,-0.017,–,–,–,-0.12,–,–,–,0.09,–,–,–,–,–,–,–
RFNG (UniProt Q9Y644),–,–,–,–,–,–,–,–,0.023,–,–,–,–,–,–,–,–,–,–,–
RMI2 (UniProt Q96E14),0.051,-0.121,0.002,0.054,–,-0.061,0.007,-0.032,–,0.021,0.011,0.039,–,-0.246,0.206,-0.121,-0.044,0.117,–,–
SATB2 (UniProt Q9UPW6),-0.019,0.022,-0.006,0.027,-0.005,0.037,-0.004,-0.029,-0.007,-0.023,-0.027,0.002,0.047,-0.044,-0.01,0.031,-0.033,0.009,–,–
RNF24 isoform 2 (UniProt Q9Y225),-0.146,-0.053,–,–,–,–,–,0.33,-0.026,–,0.092,–,–,–,–,–,–,–,0.083,-0.051
RBM45 (UniProt Q8IUH3),–,–,–,–,-0.077,–,–,–,-0.127,–,0.038,–,0.487 (active),–,–,–,–,–,–,–
RUFY2 isoform 1 (UniProt Q8WXA3),–,–,-0.099,0.05,–,-0.031,0.005,–,-0.118,–,-0.101,-0.033,–,-0.117,0.02,0,-0.01,0.041,0.016,0.068
SERAC1 (UniProt Q96JX3),0.004,-0.235,–,–,–,–,–,-0.115,0.051,-0.193,–,–,–,–,–,–,0.123,0.056,-0.014,0.066
RNF17 (UniProt Q9BXT8),-0.055,0.008,0.013,0.055,0.035,-0.044,-0.254,-0.023,–,0.077,-0.196,-0.044,-0.068,–,–,–,-0.025,0.033,0.553,-0.098
S100A6 (UniProt P06703),0.045,-0.025,-0.196,-0.209,-0.082,0.117,0.152,-0.01,–,0.793 (active),0.04,0.199,0.032,0.346,0,0.02,0.352,0.151,–,–
RNPC3 (UniProt Q96LT9),0.004,-0.059,0.011,0.076,0.017,0.02,-0.029,-0.122,-0.027,-0.015,-0.028,0.054,-0.003,–,–,–,–,–,–,–
RHBDD1 (UniProt Q8TEB9),–,–,–,–,-0.518 (active),–,–,–,–,–,–,–,0.038,-0.476,0.19,-0.056,-0.093,0.159,0.337,-0.059
RBM4 isoform 3 (UniProt Q9BWF3),–,–,–,–,–,–,–,–,–,–,-0.092,–,–,–,–,–,–,–,–,–
RLIM (UniProt Q9NVW2),–,–,–,–,–,–,–,–,–,–,0.465,–,–,–,–,–,–,–,-0.021,0.014
RNF170 (UniProt Q96K19),0.062,-0.125,–,–,0.107,–,–,0.084,0.302,-0.035,–,–,-0.036,-0.018,0.136,-0.577,–,–,0.032,-0.006
RBBP7 (UniProt C9J7L0),–,–,–,–,–,–,–,–,-0.187,–,–,–,–,–,–,–,–,–,–,–
SEC16A isoform 3 (UniProt O15027),–,–,0.41,0.123,–,-0.283,-0.122,–,–,-0.006,–,-0.023,–,–,–,–,–,–,–,–
SELENOK (UniProt Q9Y6D0),–,–,–,–,-0.134,–,–,–,0.092,-0.164,–,–,0.022,-0.075,0.02,0.044,–,–,0.089,0.05
RAD54L (UniProt Q92698),-0.026,-0.005,-0.071,0.02,0.035,-0.062,-0.224,0.085,0,0.039,–,0.054,0.059,–,–,–,–,–,-0.072,-0.081
RAD17 (UniProt O75943),–,–,-0.047,0.021,–,0.054,0.041,–,0.026,-0.029,-0.041,0.049,–,0.005,-0.1,-0.458 (active),0.031,0.019,0.014,0.023
"QSER1, A0A3B3IRW6",-0.056,0.054,-0.006,-0.014,-0.047,-0.014,-0.021,-0.009,-0.001,0.037,0.009,0.087,-0.087,0.025,-0.057,0.059,0.002,-0.046,–,–
RPS6KA3 (UniProt P51812),-0.04,0.182,0.026,-0.019,0.56 (active),-0.004,-0.032,-0.11,-0.043,-0.02,-0.061,0.006,-0.039,-0.003,–,0.328,0.082,-0.043,0.004,-0.04
RNF2 (UniProt Q99496),0.061,-0.031,0.002,-0.039,–,-0.053,-0.01,0.017,0.009,-0.081,-0.048,0.024,–,-0.088,0.036,-0.01,0.048,-0.037,–,–
SAP30 (UniProt O75446),–,–,–,–,0.033,–,–,–,0.101,-0.007,0.016,–,0.006,0.06,0.025,0.013,0.011,0.067,-0.037,0.058
RHOU (UniProt Q7L0Q8),-0.052,-0.096,0.002,-0.089,-0.007,0.057,0.009,0.066,0.012,0.015,-0.003,0.019,0.045,0.07,-0.054,0.061,-0.006,0.03,–,–
RYR1 (UniProt P21817),-0.077,-0.174,-0.025,-0.003,0.008,-0.028,-0.012,-0.088,–,-0.014,0.195,-0.032,0.013,–,–,–,-0.029,-0.057,0.012,0.091
SEC16A isoform 2 (UniProt O15027),–,–,-0.07,-0.053,–,-0.103,-0.062,–,–,–,–,0.167,–,–,–,–,–,–,–,–
RPS6KA5 (UniProt O75582),-0.036,0.2,0.023,0.014,0.173,-0.02,-0.055,-0.027,0.011,-0.04,-0.441 (active),0.004,0.005,-0.161,0.014,0.152,-0.02,-0.11,–,–
SCNM1 (UniProt Q9BWG6),0.045,0.044,-0.005,-0.021,-0.026,0.013,0.012,0.062,0.065,-0.189,0.06,-0.069,-0.221,–,–,–,-0.054,-0.158,–,–
